Measurements: PubChem BioAssay (NCI)
This is part of a sample that, as a whole, favours compounds with a hit. Of some 83,000 tested, about 20% had one in any assay.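 Values shown are percent growth following 48 h exposure of cells in 96-well plates to a single concentration of compound; below 10 was considered active.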 Unmarked numbers belong to inactive results. The source made the active and inactive calls.

Columns and labels:
Test in all cases: NCI-60 one-dose screen, 48 h (100 = growth as untreated, 0 = no growth, -100 = all killed)
Details in all cases: 10 µM
T-47D breast = system: T-47D breast
BT-549 breast = system: BT-549 breast
MDA-MB-435 melanoma = system: MDA-MB-435 melanoma
SW-620 colon = system: SW-620 colon
MCF7 breast = system: MCF7 breast
HCT-116 colon = system: HCT-116 colon
HCC-2998 colon = system: HCC-2998 colon
MDA-MB-468 breast = system: MDA-MB-468 breast
KM12 colon = system: KM12 colon

Structure (SMILES) | growth (T-47D breast) | growth (BT-549 breast) | growth (MDA-MB-435 melanoma) | growth (SW-620 colon) | growth (MCF7 breast) | growth (HCT-116 colon) | growth (HCC-2998 colon) | growth (MDA-MB-468 breast) | growth (KM12 colon)
CCCn1c(=O)c2[nH]c(-c3ccc(OCc4nc5ccc(C#N)cc5[nH]4)cc3)nc2n(CCC)c1=O | 35.7% | 92.6% | 97.5% | 80.5% | -48.9% (active) | 58.2% | 95.3% | 65.9% | 
Cc1cc(C)nc(NS(=O)(=O)c2ccc(N/C(N)=N/c3nccc(-c4cccs4)n3)cc2)n1 | 78.8% | 111% | 106% | 102% |  | 96.4% | 127% |  | 
CC(=O)NNc1ccc2nnc(-c3ccc(Br)cc3)n2n1 | 84.2% | 90.2% | 94.6% | 102% | 87.8% | 101% | 109% | 97.4% | 105%
Cc1ccc(/C=C/C(=O)c2ccc(S(=O)(=O)NCCNc3nc(Nc4ccc(F)cc4)nc(N(C)C)n3)cc2)cc1 | 24.8% | 64.6% | -23% (active) | -8.7% (active) | -55.8% (active) | -51.7% (active) | -11.9% (active) | -2.81% (active) | 
O=C(CSc1nnc(-c2c[nH]c3ccccc23)n1-c1ccccc1)Nc1ccc(C(=O)/C=C/c2ccccc2Cl)cc1 | 43.1% | 84.4% | 65.8% | 87.6% | 40.4% | 22.1% | 94.6% | 72.1% | 
CCOC(=O)c1c(CSc2ccccc2)n(C)c2cc(CN(C)C)c(O)c(CN(C)C)c12 | 50.2% | 63.7% | 54% | 23.1% | 3.06% (active) | 10.9% | 12.1% | -4.94% (active) | 
COc1cccc(/C=C2\N=C(C)N(CCc3ccc(S(N)(=O)=O)cc3)C2=O)c1 | 97.3% | 100% | 114% | 105% | 95.2% | 97.8% | 117% | 113% | 
COc1ccccc1[C@H]1C(C(=O)c2ccc(Cl)cc2)C2(N[C@@H]1c1ccccc1)C(=O)Nc1ccccc12 (stereo not given in full) | 6.01% (active) | -22.7% (active) | -58.7% (active) | 5.84% (active) | -11.1% (active) | 0.0933% (active) | -51.1% (active) | -29.6% (active) | 
CCN1CCN(c2ccc(NC(=O)Nc3ccc(-c4cc(C(=O)NC(C)C)c5ncccc5n4)cc3)cc2C(F)(F)F)CC1 | -66.5% (active) | -82.1% (active) | -92.9% (active) | -69.8% (active) | -89.9% (active) | -94% (active) | -98.2% (active) | -91.1% (active) | 
COc1ccc2c3nc4cc(C)c(C)cc4nc3n(CCN(C)C)c2c1 | -12.2% (active) | 39.4% | -76.1% (active) | -51.6% (active) | -16.6% (active) | -61.1% (active) | -56.1% (active) | -10.9% (active) | 
COc1ccc(NC(=O)Nc2ccc(OCC(=O)N=Nc3c(O)[nH]c4ccc([N+](=O)[O-])cc34)cc2)cc1 | 32.6% | 27.5% | 106% | 98.3% | 38.2% | 85.6% | 66.6% | 30.2% | 
COc1cccc(/C=N/NC(=O)c2ccc3nc(-c4ccc(Cl)cc4)[nH]c3c2)c1O | -33.2% (active) | -96.7% (active) | -89.3% (active) | -77.1% (active) | -78.5% (active) | -90.3% (active) | -98% (active) | -96.1% (active) | 
COc1cc(/C=C/C(=O)c2ccc(F)cc2)ccc1Oc1nc(Nc2ccc(F)cc2)nc(N(C)C)n1 | 28.5% | 88.6% | 68.5% | 2.33% (active) | 16.6% | 30.2% | 89% | 28% | 
Cc1ccc(C(=O)N/C(=C2/OCCN2C)[P+](c2ccccc2)(c2ccccc2)c2ccccc2)cc1 | 55.3% | 86.8% | 54.4% | 84.1% | 56.4% | 57.9% | 75.1% | -13.3% (active) | 
S=c1nc(-c2ccccc2)cc(-c2cc3ccccc3nc2Cl)[nH]1 | 78.1% | 51.9% | -10.8% (active) | 48.3% | 45.1% | 31.5% | 104% | 66.8% | 
O=C(CSc1nnc(-c2c[nH]c3ccccc23)n1-c1ccccc1)Nc1ccc(C(=O)/C=C/c2cccc([N+](=O)[O-])c2)cc1 | 57.5% | 93.5% | 98.9% | 101% | -6.63% (active) | -54% (active) | 62.7% | 75.4% | 88.7%

Structure (SMILES) | growth (T-47D breast) | growth (BT-549 breast) | growth (MDA-MB-435 melanoma) | growth (SW-620 colon) | growth (MCF7 breast) | growth (HCT-116 colon) | growth (HCC-2998 colon) | growth (MDA-MB-468 breast) | growth (KM12 colon)
CSc1nc(-c2cccc(C)c2)c2cc(-c3ccccc3)n(C)c2n1 | 1.02% (active) | -5.93% (active) | -39.3% (active) | 20.3% | 5.57% (active) | 13.5% | 39.4% | -29.2% (active) | 
COc1ccc(/C(C)=N/N=C2C(=O)N(C)c3ccc(Br)cc32)cc1S(N)(=O)=O | 52.6% | 29.2% | 95.9% | 85.7% | 57.8% | 74.4% | 98.3% | 70.2% | 
Cc1ccc(CSc2nc(-c3ccc(F)cc3)c(C#N)c(=O)[nH]2)cc1 | 86.5% | 84.2% | 106% | 102% | 89.2% | 98.5% | 115% | 126% | 
C=CC(=O)Nc1nc(-c2cccc(NS(=O)(=O)c3cccc4c(N(C)C)cccc34)c2)cs1 | 0.269% (active) | -75.6% (active) | -92.4% (active) | -80.6% (active) | -82.1% (active) | -90.3% (active) | -88.1% (active) | -87.8% (active) | 
CO[C@@H]1CSSC1Cn1nc(-c2ccc(Oc3ccccc3)cc2)c2c(N)ncnc21 (stereo not given in full) | 7.37% (active) | 35.5% | -72.1% (active) | 29.1% | 16.5% | 9.66% (active) | 47.5% | -12.9% (active) | 
CNC(=O)c1cccc(N2CCc3c2ccc(NC(=O)Nc2ccc(N4CCN(C)CC4)c(C(F)(F)F)c2)c3F)c1 | 94.5% | 11.6% | -96.1% (active) | -71.7% (active) |  | -95.3% (active) | -94.1% (active) | 90.4% | -88.1% (active)
CC(C)c1ccc(C(=O)Nc2sc3c(c2C(N)=O)CCC(=O)C3=O)cc1 | 80.3% | 107% | 91.4% | 105% |  | 91.9% | 119% | 94.8% | 98.6%
CC(=C(c1ccc(OCCN2CCCCC2)cc1)c1ccc(OCCN2CCCCC2)cc1)c1ccccc1 | -20.3% (active) | 110% | -66% (active) | 12.3% |  | 14.3% | 15.7% | 37.4% | 
O=C(Nc1ccc(F)c(Cl)c1)c1cc(-c2ccc(F)cc2F)ccc1O | -6.69% (active) | -37.6% (active) | 0.745% (active) | 6.07% (active) |  | 9.19% (active) | 4.97% (active) | -44.4% (active) | -16% (active)
O=C(c1ccc(O)cc1)C1[C@H](c2ccccc2Br)[C@@H](c2ccccc2)NC12C(=O)Nc1ccc(Br)cc12 (stereo not given in full) | 61.7% | 55.6% |  | 50.9% | 7.04% (active) | 61.6% | -13.8% (active) |  | 18.4%
CCN(CC)CCOc1ccc(C(=C(C)c2ccccc2)c2ccc(OCCN(CC)CC)cc2)cc1 | -85.3% (active) | 50.4% | -83% (active) | -4.84% (active) |  | 6.73% (active) | -5.25% (active) | -18.5% (active) | 0.838% (active)
CN1CCN(c2ccc(Nc3nc(N4CCN(S(=O)(=O)c5ccc(F)cc5)CC4)c4sccc4n3)cc2)CC1 | -62.7% (active) | 65.2% | -100% (active) | -63.8% (active) |  | -51.1% (active) | -90.7% (active) |  | -74.8% (active)
CC1(c2ccccc2)NC(=O)N(CC(=O)Nc2ccc(C(=O)/C=C/c3ccc(Br)cc3)cc2)C1=O (stereo not given) | 14.3% | 25.4% | -44% (active) | 32.7% |  | -69.7% (active) | 10.5% | -8.76% (active) | -27.8% (active)
COc1ccc(/C=N/N=C(\C)c2ccc3c(c2)Nc2ccccc2S3)cc1O | 21.5% | 40.1% | 34.7% | 68.5% |  | 38.7% | 51.2% | 0.0526% (active) | 39.2%
O=S(=O)(c1ccc(Cl)cc1)c1nc(-c2ccccc2)oc1S(=O)(=O)c1ccc(Cl)cc1 | 78.8% | 142% | 82.3% | 46.8% |  | 58.9% | 95.8% | 76% | 93.2%
